test system: HepG2; test: GSK_TCMDC: Percent inhibition of human HepG2 cell line. Test compounds present at 10uM.; assay type: functional

First: CCOc1ccc(-c2nonc2NC(=O)c2ccc(OC(C)C)cc2)cc1OCC
Second: COc1ccc(-c2cccc(NC(=O)c3ccc(C#N)cc3)c2)cc1CN1CCCC1.O=C(O)C(F)(F)F
The Inhibition of the first is lower: 13% for the first, 30% for the second.

First: O=[N+]([O-])c1ccc(Nc2nc(N/N=C/c3cc(Cl)cc(Cl)c3O)nc(Nc3ccccc3)n2)cc1
Second: O=C(Nc1ccc(-c2nc3ccccc3[nH]2)cc1)c1ccc(Cl)c([N+](=O)[O-])c1
The Inhibition of the first is higher: 29% for the first, 6% for the second.

First: Cc1cc(-c2ccc(NC(=O)N3CCc4cc(Br)c(N5CCN(C)CC5)cc43)cc2)ccc1C#N
Second: Cc1cnc(-c2ccc(NC(=O)N3CCc4cc5nccc(N6CCN7CCC[C@H]7C6)c5cc43)c3ccccc23)o1.Cl
The Inhibition of the first is higher: 100% for the first, 12% for the second.

Going from Cc1sc2ncnc(Sc3nc4ccccc4[nH]3)c2c1C to COc1ccc2nc(SC(C)C(=O)c3c[nH]c4ccccc34)[nH]c2c1 (stereo not given), the Inhibition falls from 14% to 0%.

COc1cccc2cc(C(=O)N[C@@H](CC(C)C)C(=O)N[C@H](C=NN3CC(=O)NC3=O)CC(C)C)oc12 and CSc1cccc(Nc2nc3ccc(S(=O)(=O)NCC(C)C)cc3n2C(C)C(C)C)c1 (stereo not given) are the same in Inhibition: 3% for the first, 3% for the second.

Going from Cc1cc2ncn(-c3nccc(NCc4ccc(F)cc4)n3)c2cc1C.O=C(O)C(F)(F)F to O=C(O)C(F)(F)F.c1cc(CNC2CCCC2)cc(-c2ccc(CNc3ccc4ncccc4c3)cc2)c1, the Inhibition rises from 10% to 32%.

Going from Br.CC1(C)N=C(N)N=C(N)N1OCc1cccc2c1ccc1ccccc12 to CC(O)C(C)(CO)NCc1ccc2c3c(cccc13)-c1ccccc1-2.Cl (stereo not given), the Inhibition rises from 63% to 81%.

Going from CC(C)(C)c1ccc2[nH]c(-c3ccc(/C=C/C(=O)NC4CCN(Cc5ccccc5)CC4)cc3)nc2c1 to O=C(Nc1ccc(-c2cccc(-c3nc4ccccc4[nH]3)c2)cc1)NC1CC1c1ccccc1 (stereo not given), the Inhibition rises from 45% to 63%.

CCN(CC)CCN1C(=O)c2oc3ccc(Cl)cc3c(=O)c2C1c1ccc(SC)cc1 (stereo not given) and CCNC(=O)N[C@@H]1CN[C@@H](C#Cc2cc3c(Nc4ccc(OCc5cccc(F)c5)c(Cl)c4)ncnc3s2)C1 are the same in Inhibition: 0% for the first, 0% for the second.

First: COc1ccc(NC(=O)/C=C/c2ccccc2Cl)cc1OCCN1CCC(NC2CC2)CC1
Second: O=C(/C=C/c1ccc(Cl)c(Cl)c1)NCCCCCN1CCC(C(=O)Nc2cccc(Cl)c2)CC1
The Inhibition of the first is lower: 23% for the first, 48% for the second.

First: O=C(CSc1nccn1C1CCCCC1)Nc1cc(C(F)(F)F)ccc1Cl
Second: O=C(NC1CCN(Cc2ccc(O)cc2)CC1)c1ccc(Cl)c(Cl)c1.O=C(O)C(F)(F)F
The Inhibition of the first is higher: 2% for the first, 1% for the second.

Going from Cc1ccc(S(C)(=O)=O)cc1/C=C/C(=O)O to CCOc1ccc(Br)cc1/C=C/C(=O)Nc1ccc2c(c1)CCCN(C)C2.O=C(O)C(F)(F)F, the Inhibition rises from 0% to 40%.

Going from C[C@@H]1CN(C(c2cccc(O)c2)c2cccc(C(=O)N(C)c3cccc(F)c3)c2)[C@@H](C)CN1C(c1cccc(O)c1)c1cccc(C(=O)N(C)c2cccc(F)c2)c1.Cl (stereo not given in full) to Cc1ccc(NC(=O)Nc2ccc(Cl)cc2)cc1-c1cccc(C(=O)Nc2ccc(F)cc2)c1, the Inhibition rises from 0% to 8%.

Going from CC(C)c1sc(-c2ccc(C(C)(C)C)cc2)nc1C(=O)NCCCN1CCCC1=O to O=C(/C=C/c1ccc(C(F)(F)F)cc1)NCCCCCN1CCCN(C(=O)Nc2cccc(Cl)c2)CC1, the Inhibition rises from 0% to 16%.

Going from CC(=O)Nc1nc(C(=O)Nc2cccc(-c3ccc(-c4nc5cccc(C)c5[nH]4)s3)c2)cs1 to Cc1ccccc1C(O)CNc1ccnc(Nc2cccc(C#N)c2)n1 (stereo not given), the Inhibition rises from 14% to 22%.

First: COc1ccc(Cc2nc(/N=C(\N)Nc3ccccc3)ccc2OC)cc1
Second: Cc1cc(CN2CCCC(OC(c3ccc(F)cc3)c3ccc(F)cc3)C2)ccc1O (stereo not given)
The Inhibition of the first is higher: 40% for the first, 28% for the second.

CC[C@H](NC(=O)c1c(CN2CCC(N3CCCCC3)CC2)c(-c2ccccc2)nc2c(Cl)c(O)ccc12)c1ccccc1.Cl and CCNc1cc(C(=O)N[C@@H](Cc2ccccc2)[C@H](O)CN[C@@H]2CCc3ccccc32)cc(N2CCCCS2(=O)=O)c1 are the same in Inhibition: 0% for the first, 0% for the second.

Going from CC(C)C(C(=O)n1cc2c(ccc3nc(N)nc(N)c32)n1)C(C)C to CC1=C(C(=O)Nc2cc3cn[nH]c3cc2F)C(c2cccc(NS(C)(=O)=O)c2)CC(=O)N1 (stereo not given), the Inhibition falls from 58% to 0%.

CNC(=O)c1cc(S(=O)(=O)N2CCN(c3ccccn3)CC2)c(C)s1 and O=C(NC(=O)c1ccccc1O)c1ccccc1O are the same in Inhibition: 0% for the first, 0% for the second.

First: CCCCCCC(N)c1ccc(OCCCOc2ccc(C(N)CCCCCC)cc2)cc1.Cl (stereo not given)
Second: O=[N+]([O-])c1cccc(-c2nc(-c3ccc(Br)cc3)[nH]c2-c2ccc(Br)cc2)c1
The Inhibition of the first is higher: 100% for the first, 6% for the second.
